Test results published in PubChem BioAssay (NCI).
Compounds without any hit were thinned out: in the full panel of roughly 83,000, 20% have a hit.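 Results are percent growth after 48 hours of single-concentration exposure. 100 means growth as in untreated cells, lower positive values show inhibition; negative values down to -100 show cell death.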 Active and inactive are the calls of the source. Rule for the calls: active = growth percent below 10; inactive = the rest.

Columns and labels:
Assay in all cases: NCI-60 one-dose screen, 48 h (100 = growth as untreated, 0 = no growth, -100 = all killed)
Conditions in all cases: 10 µM unless noted
[1] = test system: HCT-15 colon
[2] = test system: HT29 colon
[3] = test system: SNB-75 CNS
[4] = test system: SNB-19 CNS
[5] = test system: U251 CNS
[6] = test system: PC-3 prostate
[7] = test system: SK-MEL-5 melanoma
[8] = test system: UACC-62 melanoma
[9] = test system: LOX IMVI melanoma
[10] = test system: SK-MEL-28 melanoma

Measured: growth

CNC(=O)c1cc(Oc2ccc3nc(NC(=O)c4ccc(CN5CCN(C)CC5)c(C(F)(F)F)c4)sc3c2)ccn1
active: [1] 8.89% | [9] -28.2% | [10] -38.1%
inactive: [2] 16.1% | [3] 55.1% | [4] 75.9% | [5] 57.1% | [6] 47.3% | [7] 31.4% | [8] 56.3%

Cc1ccc(NC(=O)c2ccc(CN3CCN(C)CC3)c(C(F)(F)F)c2)cc1Oc1ccc(-c2[nH]nc3ncnc(N)c23)cc1
active: [2] -8.89% | [5] -27.7% | [9] -85.3%
inactive: [1] 28.8% | [3] 93.3% | [4] 99.2% | [6] 78.7% | [7] 73% | [8] 82.6% | [10] 68.6%

CN1C(=O)/C(=C/C=C/c2ccco2)SC1=S
inactive: [1] 63.5% | [2] 90.9% | [3] 92.6% | [4] 88.5% | [5] 66.8% | [6] 80% | [7] 40% | [8] 77.2% | [9] 75.5% | [10] 83.9%

CS(=O)(=O)c1ccc2c(c1)c1c(n2S(=O)(=O)c2ccc(Cl)cc2)CCCC1
active: [2] 5.37% | [3] -1.4%
inactive: [1] 24% | [4] 30.1% | [5] 25.6% | [6] 30.7% | [7] 26.7% | [8] 15.5% | [9] 36.5% | [10] 64.2%

O=S(=O)(Nc1ccc(I)c(Cl)c1)c1ccc(-c2cnc(C3CC3)o2)cc1
active: [2] 8.12% | [3] -13%
inactive: [1] 27.8% | [4] 42.7% | [5] 31% | [6] 20.4% | [7] 16.8% | [8] 31.2% | [9] 36.1% | [10] 59.7%

c1cncc(-c2cn3nc(-c4c[nH]c5ccccc45)sc3n2)c1
inactive: [1] 27.7% | [2] 21.6% | [3] 51.8% | [4] 61.1% | [5] 69.9% | [6] 48.7% | [7] 23.4% | [8] 55.3% | [9] 46.7% | [10] 55.5%

NS(=O)(=O)Oc1ccc2nc(Nc3ccc(F)c(F)c3)ccc2c1
inactive: [1] 69.6% | [2] 97.3% | [3] 81.3% | [4] 102% | [5] 91.9% | [6] 90.6% | [7] 98.7% | [8] 85.5% | [9] 85.3% | [10] 98.5%

Cc1ccc(NC(=O)c2cc(/C=C/C(=O)NO)cc(C(F)(F)F)c2)cc1Nc1nccc(-c2cccnc2)n1
active: [2] 7.3% | [3] -5.81% | [4] -0.0394% | [5] -65.1% | [7] -88% | [8] -41.3% | [9] -68.2% | [10] -7.78%
inactive: [1] 55.2% | [6] 18.9%

O=c1c2ccccc2nc(COc2ccccc2)n1/N=C/C=C/c1ccccc1
inactive: [1] 76.9% | [2] 98.1% | [3] 83.4% | [4] 82.9% | [5] 98.4% | [6] 89.6% | [7] 99.3% | [8] 94.5% | [9] 72.1% | [10] 94.3%

COc1cc(C(=O)C[n+]2ccc3ccccc3c2)cc(OC)c1OC
inactive: [1] 98% | [2] 95.2% | [3] 90% | [4] 93.5% | [5] 98.3% | [6] 88.8% | [7] 99.8% | [8] 91.4% | [9] 97.4% | [10] 106%

Cc1nn(-c2ccccc2)cc1/C=N/Nc1nc(Nc2ccccc2)nc(Nc2ccc(S(N)(=O)=O)cc2)n1
active: [1] 7.54% | [2] 5.91% | [4] 7.01% | [5] -22.3% | [6] 1.45% | [7] -44.3% | [8] -27.8% | [9] -25.7% | [10] -13.9%
inactive: [3] 44.8%

C/C=C/C=C1\C[C@H]2CO[C@H](O2)C1=O
inactive: [1] 80.8% | [2] 108% | [3] 106% | [4] 95.6% | [5] 97.4% | [6] 96.5% | [7] 98.5% | [8] 89.5% | [9] 49.3% | [10] 104%

CC(=O)Nc1nc2c(s1)C1=CC[C@H]3[C@@H]4CC[C@H](C(C)=O)[C@@]4(C)CC[C@@H]3[C@@]1(C)CC2
inactive: [1] 26.4% | [2] 27.7% | [3] 47.8% | [4] 69% | [5] 44.4% | [6] 43% | [7] 93.6% | [8] 73.7% | [9] 59.6% | [10] 49%

Cc1ccc(-c2cc(-c3cccc4ccccc34)n3c(n2)nc2ccccc23)cc1
inactive: [1] 48% | [2] 73.4% | [3] 46.8% | [4] 53.5% | [5] 48.9% | [6] 60.3% | [7] 40.9% | [8] 43.5% | [9] 56.6% | [10] 77%

CCn1c2ccc(/C=N/NS(=O)(=O)CCN(C)C)cc2c2cc(/C=N/NS(=O)(=O)CCN(C)C)ccc21
inactive: [1] 108% | [2] 103% | [3] 107% | [4] 100% | [5] 99.8% | [6] 100% | [8] 98.6% | [9] 98.6% | [10] 106%
active: [7] -96.7%

Cc1cccc(NC(c2cc3cccc4ccc5cccc2c5c43)c2nnnn2C(C)(C)C)c1C (stereo not given)
inactive: [1] 88.7% | [2] 82.1% | [3] 93.7% | [4] 91.1% | [5] 95.3% | [6] 77.5% | [7] 97.4% | [8] 62.3% | [9] 80.2% | [10] 102%

O=c1[nH]c(CNc2ccc(NCc3c(-c4ccccc4)no[n+]3[O-])cc2)nc2c1cnn2-c1ccccc1
inactive: [1] 71.2% | [2] 92% | [3] 76.1% | [4] 94% | [5] 85.5% | [6] 63.3% | [7] 39% | [8] 52.5% | [9] 63.6% | [10] 85.3%

COc1ccc([C@H]2[C@H](O)C(=O)N2c2cc(OC)c(OC)c(OC)c2)cc1Cl
inactive: [3] 58.6% | [4] 29.2% | [6] 12.6% | [8] 31% | [9] 14.4% | [10] 63.6%
active: [1] 9.77% | [2] 1.45% | [5] 1.42% | [7] -12.5%

CSc1ccc(/C(=N/N=C(N)N)c2ccccc2)cc1
active: [3] 6.66%
inactive: [1] 12.4% | [2] 17% | [4] 29% | [5] 29.2% | [6] 35.4% | [7] 17.7% | [8] 44% | [9] 13% | [10] 65.5%

O=S(=O)(NCCCNc1nccc(-n2cnc3ccccc32)n1)c1ccc(F)cc1
active: [7] 2.63%
inactive: [1] 82.8% | [2] 92.8% | [3] 82.5% | [4] 92.6% | [5] 93.8% | [6] 69.3% | [8] 61.6% | [9] 74% | [10] 97.9%

Cc1cc(O)c(=O)cc2c1C[C@H]1CC(C)(C)/C=C/C[C@]3(C)Oc4cc(=O)c(O)cc(C)c4C[C@H]3C[C@H](O)[C@@]1(C)O2
inactive: [1] 18.5% | [3] 23.9% | [4] 11.2% | [10] 11.1%
active: [2] 8.78% | [5] 3.83% | [6] 9.28% | [7] -46.5% | [8] -41% | [9] 6.81%

CC(=O)Nc1ccc(NC(=O)Nc2cccc(-c3nc(-c4ccc(NC(=O)c5cccnc5)cc4Cl)no3)c2)cc1C(F)(F)F
active: [2] -41% | [3] -64.1% | [4] -12.2% | [5] -56.1% | [6] -61.4% | [7] -88.2% | [8] -81.6% | [9] -91.9% | [10] -81.8%
inactive: [1] 25.7%

CCc1ccc(NC(=O)N[C@@H](Cc2cc(F)cc(F)c2)C(=O)N[C@@H]2C(=O)N3CCC[C@H]3C(=O)N3CCO[C@H](C)[C@H]3C(=O)N[C@@H](CO)C(=O)N3C[C@H](C)C[C@H]3C(=O)O[C@H]2C)c(F)c1
inactive: [1] 15.8% | [2] 30.5% | [3] 20.3% | [4] 26.9% | [5] 29% | [6] 17.3% | [8] 26.3% | [9] 20.4% | [10] 43.4%
active: [7] -2.9%

COc1ccc(CCN2C(=O)CSC2=S)cc1OC
inactive: [1] 84% | [2] 109% | [3] 112% | [4] 99.9% | [5] 99.5% | [6] 91.2% | [7] 85.2% | [8] 97% | [9] 56.6% | [10] 102%

C#Cc1ccc(NC(=O)c2ccc(/C=C/C(=O)c3nccn3C)cc2)c(F)c1
active: [1] 7.76% | [5] 5.03% | [9] -60.8%
inactive: [2] 15.8% | [3] 17.7% | [4] 23% | [6] 29.9% | [7] 60.5% | [8] 29.9% | [10] 84%

CS(=O)c1nccc(-c2c(-c3ccc(F)c(OCc4ccccc4)c3)nc3sccn23)n1 (stereo not given)
inactive: [1] 74.8% | [2] 89.5% | [3] 95.4% | [4] 93.3% | [5] 105% | [6] 54.1% | [7] 100% | [8] 93.6% | [9] 81.7% | [10] 55.5%
